TDP1 inh: blocks human tyrosyl-DNA phosphodiesterase 1; recombinant TDP1, AlphaScreen DNA substrate cleavage; 0.28% of 350,000 active; AID 485290; Potency, µM (series often up to 130 µM), actives largely listed as inhibitors; note: nearly all actives have a fitted effect of over 40% in size
Target sequence (Q9NUW8 whole entry, looked up): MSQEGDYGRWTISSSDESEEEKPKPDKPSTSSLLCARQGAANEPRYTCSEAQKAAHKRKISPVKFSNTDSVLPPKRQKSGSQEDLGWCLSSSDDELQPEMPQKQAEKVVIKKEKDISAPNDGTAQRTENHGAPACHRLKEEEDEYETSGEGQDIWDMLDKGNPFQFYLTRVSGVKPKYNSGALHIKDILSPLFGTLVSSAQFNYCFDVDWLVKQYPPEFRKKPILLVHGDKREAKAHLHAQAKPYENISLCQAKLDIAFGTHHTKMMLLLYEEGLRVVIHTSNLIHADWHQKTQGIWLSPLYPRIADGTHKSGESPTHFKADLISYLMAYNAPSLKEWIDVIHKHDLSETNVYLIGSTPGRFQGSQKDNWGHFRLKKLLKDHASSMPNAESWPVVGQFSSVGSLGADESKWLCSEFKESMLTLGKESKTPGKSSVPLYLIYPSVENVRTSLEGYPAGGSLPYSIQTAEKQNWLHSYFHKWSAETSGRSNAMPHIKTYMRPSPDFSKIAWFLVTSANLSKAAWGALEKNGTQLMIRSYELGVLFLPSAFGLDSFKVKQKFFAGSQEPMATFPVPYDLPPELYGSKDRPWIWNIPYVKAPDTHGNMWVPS
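E. coli-derived human Tdp1, 1 nM final. Cpd preinc 15 min RT; substrate 15 nM final, 5 min RT; AS bead mix 10 ug/ml final, 10 min RT. Signal loss = tyrosine-FITC cleavage. No-enzyme wells = max signal.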
PLK1 PBD block: PLK1 (human) polo-box domain binding inhibition | Plk1 PBD binding of FITC phosphopeptide, fluorescence polarization | Potency, µM, actives largely listed as inhibitors | 2.8% of 360,000 active; note: series mostly up to about 57 µM; nearly all actives have a fitted effect of over 65% in size
TDP1 cell noCPT: qHTS for Inhibitors of human tyrosyl-DNA phosphodiesterase 1 (TDP1): qHTS in cells in absence of CPT; Potency, µM (highest dose often 46.2 µM), most hits filed as inhibitors; AID 686978, 2013; 15% of 420,000 active; DT40 Tdp1-/- hTDP1 cells, no CPT, ATP luminescence, 48 h; note: nearly all actives have a fitted effect of over 55% in size
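Chicken DT40 Tdp1-/- cells complemented with human TDP1, screened without camptothecin (DMSO vehicle only), 400 cells/well. Compounds pin-transferred, cells incubated at 37 °C for at least 48 hr. Growth read as ATP-dependent luminescence (CellTiter-Glo, 30 min at RT).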
TDP1 cell CPT: DT40-hTDP1 cell growth loss with CPT. chicken DT40 Tdp1-/-;hTDP1 cells + 20 nM CPT, ATP luminescence, 48 h. Potency, µM (highest dose often 46.2 µM), actives largely listed as inhibitors. 12% of 420,000 active; note: nearly all actives have a fitted effect of over 55% in size
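Cell growth measured by CellTiter-Glo luminescence after a minimum 48 h, 37 C compound exposure with 20 nM CPT in Tdp1-knockout DT40 cells stably expressing hTDP1, seeded 400/well; qHTS titration format.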
KAT2A inh: GCN5L2 (KAT2A) acetyltransferase inhibition; Q92830; GCN5L2 HAT assay, ThioGlo1 CoA-SH fluorescence; Potency, µM (titrated, usually from 58.9 µM), actives largely listed as inhibitors; 0.21% of 390,000 active
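Enzyme at 20nM final was mixed with library compounds for 15 min at room temperature. Peptide H3(1-25) at 75uM, acetyl-CoA at 70uM and ThioGlo1 at 50uM were then added. Plates were read immediately and after 20 min (Ex340nm/Em540nm).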
VDR inhibitor: vitamin D3 receptor (human) inhibition. P11473. AID 504847. VDR-SRC2-3 peptide fluorescence polarization, 2 h. 0.93% of 400,000 active. Potency, µM, actives largely listed as inhibitors
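Compounds are added to VDR with labelled SRC2-3 coactivator peptide and held 2 h at room temperature. Inhibition of the VDR–peptide interaction is then read as a change in fluorescence polarization.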
Of the large screens only hits and unclear results are named; the others gave an inactive call. This is a sample that favours compounds with a hit; in the whole collection about 18% have one here. Calls come from the whole dose curve; as a rule, active = well fitted curve in the direction sought with a large enough effect; inconclusive = small, poorly fitted or top-dose-only effect, or another doubt; inactive = no such curve, though single readings can be large; an effect the other way counts as inactive or inconclusive.

CC(O)(c1ccc(F)c(F)c1)c1nc(-c2ccncc2)cs1 (stereo unspecified)	TDP1 cell noCPT 13µM, TDP1 cell CPT 21µM (no result: TDP1 inh, KAT2A inh, VDR inhibitor)
COC(=O)[C@@]12C[C@@H](CC(=O)NCc3ccccc3)C(=O)N(Cc3cccc4ccccc34)C1=CCC(C)(C)C2	TDP1 cell noCPT 18µM, TDP1 cell CPT inconclusive (no result: TDP1 inh, KAT2A inh, VDR inhibitor)
CCc1nn2c(=O)cc(COC(=O)c3ccccc3NC(=O)c3ccc(C(C)(C)C)cc3)nc2s1	none (no result: PLK1 PBD block)
COc1cccc(CNC(=O)CC(c2ccc(C)cc2)N2Cc3ccccc3C2=O)c1 (stereo unspecified)	TDP1 cell noCPT inconclusive, TDP1 cell CPT inconclusive (no result: PLK1 PBD block)
O=C1NC(c2ccc(O)cc2)Nc2ccccc21 (stereo unspecified)	TDP1 cell noCPT inconclusive, TDP1 cell CPT inconclusive (no result: TDP1 inh)
O=C(NCCN1CCOCC1)c1ccc(/C=C2\Sc3ccccc3N(Cc3ccccc3F)C2=O)cc1	TDP1 cell noCPT inconclusive, TDP1 cell CPT inconclusive, KAT2A inh inconclusive
Cc1ccccc1OCCCn1c(-c2ccc(Cl)cc2)nc2ccccc2c1=O	none (no result: TDP1 inh, PLK1 PBD block)
CC(C(=O)Nc1cccc(S(=O)(=O)N2CCOCC2)c1)N1CCN(C)CC1 (stereo unspecified)	none
CCOc1ccc(C(=O)Nc2ccc(C(=O)OCc3cc(=O)n4c(C)csc4n3)cc2)cc1	TDP1 cell noCPT 16.4µM, TDP1 cell CPT inconclusive (no result: PLK1 PBD block)
COc1ccc2cc(C(C)C(=O)OC(C)C)ccc2c1 (stereo unspecified)	TDP1 inh 79µM
Cc1ccc(-n2nc(C)c3c2OC(N)=C(C#N)C3c2ccco2)cc1 (stereo unspecified)	PLK1 PBD block inconclusive, TDP1 cell noCPT inconclusive
CSc1cccc(Nc2cc(C(=O)NC3CCCCC3)c3ccccc3n2)c1	TDP1 cell CPT inconclusive (no result: PLK1 PBD block)
Cc1nc2c(OCCN3C(=O)c4ccccc4C3=O)cccn2c1N(C)C(=O)CCC1CCCC1	none (no result: TDP1 inh, KAT2A inh, VDR inhibitor)
CCCCn1c(NCc2cc(Cl)ccc2O)nc2ccccc21	none (no result: PLK1 PBD block, TDP1 cell noCPT, TDP1 cell CPT)
COC(=O)c1cccc(NC(=O)C(C)(C)C)c1	none
COc1cc(C2C(C#N)=C(N)Oc3c2ccc2ccccc32)ccc1OCC(=O)Nc1cccc(C)c1 (stereo unspecified)	TDP1 cell noCPT 16µM, TDP1 cell CPT inconclusive
CC(=O)N1c2ccc(S(=O)(=O)N3CCCC3C(=O)NCc3ccc(Cl)cc3)cc2CC1C (stereo unspecified)	TDP1 cell noCPT inconclusive, TDP1 cell CPT 21µM (no result: TDP1 inh)
COc1ccc(C(=O)N/N=C\c2ccc(OC)c(COc3ccccc3Br)c2)c(OC)c1	TDP1 cell noCPT inconclusive, TDP1 cell CPT 23µM, KAT2A inh inconclusive
Oc1ccc(Oc2ccc(Oc3ccc(O)cc3)cc2)cc1	TDP1 cell noCPT 4.1µM, TDP1 cell CPT 5.8µM (no result: TDP1 inh)
C/C(=C\c1ccco1)C1C(C#N)=C(N)Oc2n[nH]c(-c3ccc(C)cc3)c21 (stereo unspecified)	TDP1 cell noCPT inconclusive, TDP1 cell CPT 16µM
Cc1ccc(OCc2nc(-c3ccc(C(=O)NCCc4ccc(S(N)(=O)=O)cc4)cc3)oc2C)cc1	TDP1 cell noCPT 23µM, TDP1 cell CPT 15µM (no result: PLK1 PBD block)
COc1ccc(S(=O)(=O)Nc2c(NC3CCCCC3)c3ccccc3oc2=O)cc1OC	TDP1 cell noCPT inconclusive, TDP1 cell CPT inconclusive
CC(CCC(C)[n+]1cccc(C#N)c1)[n+]1cccc(C#N)c1 (stereo unspecified)	none (no result: TDP1 inh, PLK1 PBD block, KAT2A inh, VDR inhibitor)
CC(=O)N1c2ccc(S(=O)(=O)N3CCC(C(=O)NCCc4ccc(Cl)cc4)CC3)cc2CC1C (stereo unspecified)	TDP1 cell noCPT 10µM, TDP1 cell CPT 16µM
CC(CNC(=O)c1cnn(-c2ccc(F)cc2)c1-n1cccc1)c1ccccc1 (stereo unspecified)	none (no result: PLK1 PBD block, TDP1 cell noCPT, TDP1 cell CPT)
CCC(=O)Nc1sc2c(c1C(=O)OC)CCN(Cc1ccccc1)C2	none (no result: TDP1 inh)
Cc1ccc(NC(=O)COC(=O)c2ccc(Cl)nc2)cc1S(=O)(=O)N1CCCCC1	none (no result: TDP1 inh)
O=C(NCc1ccccc1Cl)c1cnc2sc(N3CCCCC3)nn2c1=O	TDP1 cell noCPT 9.2µM, TDP1 cell CPT 13µM (no result: PLK1 PBD block)

Assay outcomes: PubChem BioAssay, National Center for Advancing Translational Sciences (NCATS)
